Source: PubChem BioAssay
ST2 inh = blocks human ST2 binding to IL-33 | AID 1259354 | Q01638 | inhibition, % for hits at 17 µM | actives 2.3% (n = 78,000) | AlphaLISA ST2-Fc/biotin-IL-33 interaction, 1 h; in the data active = inhibition above about 30%
Target sequence (Q01638 whole entry, looked up): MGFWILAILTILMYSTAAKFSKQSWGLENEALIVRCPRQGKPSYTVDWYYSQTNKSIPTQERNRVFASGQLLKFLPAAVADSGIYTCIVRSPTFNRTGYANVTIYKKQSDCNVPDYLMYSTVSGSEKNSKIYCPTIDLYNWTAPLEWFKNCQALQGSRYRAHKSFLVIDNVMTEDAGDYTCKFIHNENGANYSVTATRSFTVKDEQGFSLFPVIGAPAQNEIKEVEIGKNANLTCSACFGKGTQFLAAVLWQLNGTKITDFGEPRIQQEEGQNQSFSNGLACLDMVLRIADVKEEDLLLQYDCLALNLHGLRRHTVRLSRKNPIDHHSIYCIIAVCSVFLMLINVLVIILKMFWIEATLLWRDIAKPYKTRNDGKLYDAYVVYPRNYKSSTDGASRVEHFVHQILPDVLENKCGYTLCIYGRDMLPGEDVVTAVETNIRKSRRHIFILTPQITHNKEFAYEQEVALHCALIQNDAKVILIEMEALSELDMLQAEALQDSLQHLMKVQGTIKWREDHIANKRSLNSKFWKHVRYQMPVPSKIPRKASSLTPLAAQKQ
Starred values were filed as active, the others as inactive; i = inactive. Shown is part of a subset that was picked to be rich in hits.

SMILES | ST2 inh
COc1ccc(S(=O)(=O)N2C[C@@H]3C[C@H](C2)c2ccc(NC(=O)CN(C)C)c(=O)n2C3)cc1 | i
COc1ccccc1N1CCN(C[C@H]2CN3CC[C@H]2C[C@@H]3CNS(C)(=O)=O)CC1 | i
Fc1ccc(CN2CCN(c3ccccc3)CC2)cc1 | i
COc1ccccc1N1CCN(C[C@H]2CN3CC[C@H]2C[C@@H]3CNS(=O)(=O)c2cccs2)CC1 | i
COc1cc2c(cc1O)C1(C)CCC(O)C(C)(C)C1CC2=O (stereo unspecified) | 37.0%*
O=c1cccc2n1C[C@H]1C[C@@H]2CN(C[C@H]2CN3CC[C@H]2C[C@@H]3CNC(=S)Nc2ccccc2)C1 | i
COc1ccc(N2CCN(Cc3ccc(OC)c(C)c3)CC2)cc1 | 36.0%*
Fc1ccc(N2CCN(Cc3cccc(Br)c3)CC2)cc1 | i
CN(N=O)c1ccc(O)c(O)c1 | 69.0%*
CN(C)c1ccc(CN2CC=C(c3ccc(F)cc3)CC2)cc1 | 40.0%*
COc1ccc(CN2CCN(c3ccccc3C)CC2)cc1OC | i
CC1N=C(c2ccccc2)c2ccccc2N(CC(=O)Nc2ccccc2C(F)(F)F)C1=O (stereo unspecified) | i
COc1ccc(-c2cc([C@H]3CN4CC[C@H]3C[C@@H]4CNC(=S)Nc3ccc(Cl)cc3)n(C)n2)cc1OC | i
CCOc1ccccc1N1CCN(Cc2ccc(OC)cc2)CC1 | i
COc1ccccc1N1CCN(Cc2ccc(Cl)cc2)CC1 | i
Cc1ccnc(CC(C)N(C)Cc2ccc(-c3ccn[nH]3)o2)c1 (stereo unspecified) | i
CCCN1CCN(C(=O)Cc2c(C(=O)O)[nH]c3ccccc23)CC1 | i
COc1ccc(N2CCN(Cc3ccc(C)cc3)CC2)cc1 | 33.0%*
O=C([C@H]1CN2CC[C@H]1C[C@@H]2Cn1cc(-c2cccc(O)c2)nn1)N1CCOCC1 | i
CC1CCN(c2cc(Br)c([N+](=O)[O-])cc2F)CC1 | 45.0%*
COc1cccc(CC(C)NCc2nn(C)c3ccc(C)cc23)c1 (stereo unspecified) | i
CN1CCN(Cc2ccc(F)c(Br)c2)CC1 | i
CC(=O)N1CCC(N2C[C@@H]3C[C@H](C2)c2ccc(NC(=O)c4ccco4)c(=O)n2C3)CC1 | i
COc1ccccc1N1CCN(Cc2cccc(Cl)c2)CC1 | i
CC[C@H]1CN2CC[C@H]1C[C@@H]2CNC(=S)Nc1ccc(OC)cc1 | i
SMILES | ST2 inh
N#Cc1cccc(-c2ccc3n(c2=O)C[C@H]2C[C@@H]3CN(C(=O)C3CCCCC3)C2)c1 | i
COc1ccc(CN2CCN(c3ccccc3Cl)CC2)c(OC)c1 | i
O=C(O)c1cccc2c1NC(C(=O)O)C1CC(Sc3ccccc3[N+](=O)[O-])C(Cl)C21 (stereo unspecified) | 96.0%*
O=C(c1cccs1)N1C[C@@H]2C[C@H](C1)c1c(-c3cc4ccccc4s3)ccc(=O)n1C2 | i
COc1ccc(-c2ccc(=O)n3c2[C@@H]2C[C@@H](CN(S(=O)(=O)c4ccc(C)cc4)C2)C3)cc1 | i
Cc1ccccc1CN1CCN(c2ccc([N+](=O)[O-])cc2)CC1 | 36.0%*
O=C1CN=C(c2ccccc2Cl)c2cc(Cl)ccc2N1 | i
Cc1cccc(N2CCN(Cc3ccc([N+](=O)[O-])cc3)CC2)c1C | 47.0%*
Fc1ccc(CN2CCN(c3ccccc3)CC2)c(F)c1 | i
O=S(=O)(NC[C@H]1C[C@@H]2CCN1C[C@@H]2CN1CCN(c2ccc(F)cc2)CC1)c1ccccc1 | i
CCN(CC)C(=O)c1ccc(N2C(=O)C3CC=C(Cl)CC3C2=O)cc1 (stereo unspecified) | i
CCC(CC)c1cc([C@H]2CN3CC[C@H]2C[C@@H]3CNC(=O)NC(C)C)nc(-c2ccncc2)n1 | i
O=S(=O)(NC[C@H]1C[C@@H]2CCN1C[C@@H]2CN1CCN(c2ccccc2)CC1)c1ccccc1 | i
COc1cc(CN2CCN(c3cccc(C)c3C)CC2)ccc1O | i
O=[N+]([O-])c1cc(Cl)ccc1N1CCN(Cc2ccccc2)CC1 | 31.0%*
CCc1ccc(CN2CCN(c3ccccc3OC)CC2)cc1 | 97.0%*
CC(NC(=O)C(Cl)(Cl)Cl)c1ccccc1 (stereo unspecified) | i
CCN1CCN(Cc2cc(OC)c(OC)c(OC)c2)CC1 | i
CCOC(=O)c1c(C)n(C2CCCCC2)c2ccc(OC(C)=O)cc12 | i
COc1ccc(C(=O)N2C[C@@H]3C[C@H](C2)c2ccc(-c4ccc(Cl)cc4)c(=O)n2C3)cc1 | i
CN=C(C)c1c(O)n(C)c(=O)n(C)c1=O | i
COc1cc(OC)c(CN2CCN(c3ccccc3)CC2)cc1Br | 36.0%*
O=C(Nc1cccc(F)c1)Nc1ccc2n(c1=O)C[C@H]1C[C@@H]2CN(C2CCOCC2)C1 | i
c1cncc(CN2CCCCCC2)c1 | i
COc1ccccc1-c1cc([C@H]2CN3CC[C@H]2C[C@@H]3CNC(=O)NC(C)C)n(C)n1 | i
SMILES | ST2 inh
CN1[C@@H]2CC[C@H]1CC(OC(c1ccccc1)c1ccccc1N)C2 (stereo partly specified) | i
CC(=O)c1ccc(N2CCN(Cc3cccc(Br)c3)CC2)cc1 | i
c1ccc(CN2CCN(c3ccccc3)CC2)cc1 | i
CO[C@H]1[C@H](O)[C@H](O[C@H]2[C@H](Oc3cccc4c(O)c5c(=O)oc6ccc(C)c7c(=O)oc(c34)c5c67)O[C@H](C)[C@H](O)[C@@H]2O)O[C@@H](C)[C@H]1O | i
COc1cccc(CN2CCN(c3ccccc3C)CC2)c1OC | i
O=C(NC1CC1)[C@H]1CN2CC[C@H]1C[C@@H]2Cn1cc(-c2cccc(O)c2)nn1 | i
Cc1ccc(S(=O)(=O)NC[C@H]2C[C@@H]3CCN2C[C@@H]3CN2CCN(c3ccccc3)CC2)cc1 | 33.0%*
COc1ccccc1C(=O)c1nc2ccccc2n1C(C)C | i
Cc1cccc(N2CCN(Cc3ccc(N(C)C)cc3)CC2)c1C | 54.0%*
Cc1nnc(N2CCN(C)CC2)[nH]c1=O | i
CCc1ccc(CN2CCN(c3ccccc3F)CC2)cc1 | i
COc1ccc(OC)c(CN2CCN(c3ccc(Cl)cc3)CC2)c1 | 34.0%*
CC(C)(C)CC(=O)N1C[C@@H]2C[C@H](C1)c1ccc(NC(=O)COc3ccccc3)c(=O)n1C2 | i
O=C(CSc1c2c(nc3ccc(Cl)cc13)CCCC2)N1CCC2(CC1)OCCO2 | i
COc1cc(OC)c(CN2CCN(C)CC2)cc1Br | i
CCN(CC)C[C@H]1CN2CC[C@H]1C[C@@H]2CNC(=O)Nc1ccsc1 | i
Cc1cccc(N=Cc2c(C)nn(-c3ccccc3)c2[Se])c1 | i
C#C[C@H]1CN2CC[C@H]1C[C@@H]2CNCc1cccc(OC(F)(F)F)c1 | i
O=C(Nc1ccc(=O)n2c1[C@@H]1C[C@@H](CN(C(=O)c3ccc(F)cc3)C1)C2)c1ccco1 | i
Cc1ccccc1CN1CCN(c2cccc(Cl)c2)CC1 | i
COC(=O)c1cccc(NC(=S)NC[C@H]2C[C@@H]3CCN2C[C@@H]3c2cc(-c3ccccc3OC)nn2C)c1 | i
Oc1c(Cl)cc(Cl)cc1CN1CCN(c2ccccc2F)CC1 | i
Fc1ccccc1N1CCN(Cc2ccc(Cl)cc2)CC1 | i
O=C(C1CCCCC1)N1C[C@@H]2C[C@H](C1)c1c(-c3cc4ccccc4s3)ccc(=O)n1C2 | i
CN1CCc2nc(N)c(C#N)c(-c3ccc(Br)cc3)c2C1 | 34.0%*
CN(C)c1ccc(N2CCNCC2)c([N+](=O)[O-])c1 | i
Cc1ccccc1N1CCN(Cc2ccccc2)CC1 | i
CN1C(=O)C(=Cc2cn(C)c3ccccc23)C(=O)N(C)C1=O | i
